# Experimental data taken from PubChem BioAssay.
# “And” between values parts separate entries of the source, which are not always exact repeats. Equal entries are not always repeated. The source made the active and inactive calls.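 Rule for the calls, unless noted: active = compounds whose cell count with miR-34 switched on is under 0.7 times the count with it off; inactive = the rest.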
# Columns and labels:
# [1] = stimulators of nuclear beta-catenin in C2C12, primary screen, imaging, WNT3A-conditioned medium, mouse C2C12, NPC library (AID 1117326; in the data active = nuclear beta-catenin stimulation mostly above about 4.2%, no sharp cut-off; inactive = mostly below about 10%); settings: stronger effect = higher value
# [2] = stimulators of insulin release from INS-1E, primary screen, cell-based, 5 mM glucose, NPC library (AID 1117329;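 active = compound raises insulin release from rat beta cells at 5 mM glucose, no numeric limit stated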); settings: rat INS-1E insulin secretion, at 10 µM, stronger effect = higher value
# [3] = growth inhibition of GSK3B-pretreated HCT116 cells – cell-based, CellTiter-Glo, 0.2 to 20 µM (AID 1117336;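 active = compounds lowering colon cancer cell viability after pretreatment blocking the GSK3B kinase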); settings: HCT116 viability after GSK3B inhibitor, at 20 µM, stronger effect = higher value
# [4] = inhibition of endothelial tube formation, primary screen, imaging, VEGF stimulated, CD31 staining, tube area, NPC library (AID 1117340;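 active = compound that reduces growth-factor-driven endothelial tube area in a mixed cell culture, no cutoff stated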); settings: VEGF-stimulated ADSC/ECFC co-culture, at 10 µM, stronger effect = higher value
# [5] = glucagon-like peptide 1 release enhancers, primary assay, NCI-H716 cell line, NPC library (AID 1117341;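 active = compound raises GLP1 secretion from the human gut endocrine cells, with no numeric limit stated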); settings: NCI-H716 cells, at 10 µM, stronger effect = higher value
# [6] = HCT116 colon cancer cell growth inhibition, primary screen, CellTiter-Glo luminescence, NPC library (AID 1117342;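 active = compounds that lower survival of HCT116 colon cancer cells in the luminescence readout, no numeric limit stated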); settings: at 20 µM (top of the series)
# [7] = CellTiter-Glo luminescent readout of SW480 viability loss, NPC library primary (AID 1117343;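 active = compounds that lower viability of the colon cancer cells in the luminescence readout, with no numeric limit stated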); settings: CellTiter-Glo luminescence; at 20 µM (top of the series) unless noted
# [8] = decreased DLD-1 cellular survival, CellTiter-Glo luminescent readout, NPC compound collection, primary HTS (AID 1117346;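 active = compounds that lower survival of DLD-1 colon cancer cells in the luminescence readout, no cutoff given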); settings: DLD-1 viability, CellTiter-Glo luminescence; at 20 µM (top of the series)
# [9] = differential killing of epithelial or mesenchymal cells, primary screen, imaging, PC-3E GFP, TEM4-18 mCherry, co-culture (AID 1345086;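 active = compounds killing one labelled cell type while sparing the other, by normalised counts and ratio limits, not self-fluorescent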;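 for all read-outs here: cells exposed to compound for 72 h before imaging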;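 for red/green cell ratio (normalised): normalised mesenchymal count divided by normalised epithelial count so high means epithelial killing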); settings: imaging cell counts, at 1 µM; for red/green cell ratio (normalised): actives lie on both sides, counts scaled to control wells, 1 = unselective
# [10] = sensitizers of A549 cells to miR-34 induction, primary screen, imaging, A549 dox-inducible miR-34, nuclei and caspase counts (AID 1347080); settings: A549 miR-34 inducible, Hoechst nuclei count, 48 h
# [11] = target: NAD(+) hydrolase SARM1 (Homo sapiens) (UniProt Q6SZW1); assay: SARM1 TIR NADase inhibitors, cell lysate, NAD-Glo luminescence (AID 1508614;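 active = compound whose remaining NAD level is above about 45 nM, limit read from the data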;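 note: higher remaining NAD means stronger inhibition of SARM1 NADase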); settings: SAM-TIR HEK293T lysate NADase, at 1 µM, stronger effect = higher value
# Chain of NAD(+) hydrolase SARM1 (Homo sapiens) (Q6SZW1 whole entry, looked up): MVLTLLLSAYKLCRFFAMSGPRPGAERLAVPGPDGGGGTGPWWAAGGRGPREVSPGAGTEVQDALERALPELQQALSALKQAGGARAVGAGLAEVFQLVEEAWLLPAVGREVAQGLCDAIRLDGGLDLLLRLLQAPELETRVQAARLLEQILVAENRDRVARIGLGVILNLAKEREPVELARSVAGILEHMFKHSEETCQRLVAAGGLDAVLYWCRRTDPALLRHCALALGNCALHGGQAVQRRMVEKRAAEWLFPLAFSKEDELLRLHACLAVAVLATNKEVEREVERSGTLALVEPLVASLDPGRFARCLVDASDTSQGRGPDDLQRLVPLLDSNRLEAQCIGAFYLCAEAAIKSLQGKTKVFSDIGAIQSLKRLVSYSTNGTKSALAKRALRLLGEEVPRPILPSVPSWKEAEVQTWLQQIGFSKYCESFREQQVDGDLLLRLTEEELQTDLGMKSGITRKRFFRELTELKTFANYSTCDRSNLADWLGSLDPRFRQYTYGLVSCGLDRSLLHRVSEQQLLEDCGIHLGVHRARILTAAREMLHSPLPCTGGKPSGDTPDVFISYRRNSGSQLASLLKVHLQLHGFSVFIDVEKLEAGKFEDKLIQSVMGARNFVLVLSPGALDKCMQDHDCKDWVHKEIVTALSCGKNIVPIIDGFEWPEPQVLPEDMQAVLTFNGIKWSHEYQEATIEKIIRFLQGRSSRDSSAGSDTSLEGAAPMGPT
# [12] = liver-stage malaria parasite growth inhibition, primary screen, cell-based, HepG2, luciferase luminescence, HepG2 viability (AID 624349; in the data active = parasite load remaining mostly below about 12%, no sharp cut-off; inactive = mostly above about 10%;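 note: 100% = mean of DMSO negative control wells on the same plate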); settings: P. berghei liver stage in HepG2, luciferase luminescence, concentration not given here; parasite load remaining: stronger effect = lower value; viability: measured here: HepG2 viability without parasites
# [13] = survival rescue of mitochondrial mutant cells in low glucose, primary screen, MELAS cybrids, Rieske KO mouse fibroblasts, CellTiter-Glo (AID 1508586;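 active = mean z-score across replicates of 1.96 or higher in either the MELAS or the Rieske mutant cell line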;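 note: z relative to plate mean and SD of compound and empty wells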)
# [14] = hESC survival regulators, cell-based (AID 493140; call rule not given here;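 note: cells exposed to compounds for four days before counting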); settings: human embryonic stem cell survival screen; stronger effect = higher value
# [15] = measured here: epithelial PC-3E GFP cell survival
# [16] = measured here: mesenchymal TEM4-18 mCherry cell survival
# [17] = stronger effect = lower value, cell number ratio, induced over uninduced
# [18] = measured here: relative caspase fold change +Dox/-Dox
# [19] = measured here: total cells with miR-34 induction, stronger effect = lower value
# [20] = measured here: total cells without miR-34 induction
# [21] = MELAS cybrid survival, CellTiter-Glo 48 h, stronger effect = higher value
# [22] = Rieske KO mouse fibroblast survival, CellTiter-Glo 72 h
compound,measurement,setting,value
COc1ccc(Cc2cnc(N)nc2N)cc1OC,nuclear beta-catenin stimulation,[1]; at 10 µM,-0.5% (inactive)
same,nuclear beta-catenin stimulation,"[1]; stimulation, at 2 µM",-0.6%
same,insulin secretion stimulation,[2],0.9% (inactive)
same,viability decrease,[3],-3.05% (inactive)
same,tube area decrease,[4],-28.9% (inactive)
same,GLP1 secretion stimulation,[5],2.9% (inactive)
same,inhibition of viability,[6],-12.4% (inactive)
same,viability decrease (inhibition),[7],6.9% (inactive)
same,viability decrease (inhibition),[8],-5.4% (inactive)
same,red/green cell ratio (normalised),[9],1.2 (inactive)
same,normalised cell number,[9]; [15],1.03
same,normalised cell number,[9]; [16],1.23
same,fold change,[10]; [17],1.04 (inactive)
same,fold change,[10]; [18],0.896
same,cell count,[10]; [19],9080
same,cell count,[10]; [20],8710
same,remaining NAD,[11],10 nM (inactive)
CCCCOCCOCCOCc1cc2c(cc1CCC)OCO2,nuclear beta-catenin stimulation,[1]; at 10 µM,0.2% (inactive)
same,nuclear beta-catenin stimulation,"[1]; stimulation, at 2 µM",1.7%
same,insulin secretion stimulation,[2],1.3% (inactive)
same,viability decrease,[3],-13.9% (inactive)
same,tube area decrease,[4],-2.7% (inactive)
same,GLP1 secretion stimulation,[5],-2.6% (inactive)
same,inhibition of viability,[6],24.7% (inactive)
same,viability decrease (inhibition),[7],11.6% (inactive)
same,viability decrease (inhibition),[8],14.4% (inactive)
same,red/green cell ratio (normalised),[9],0.78 (inactive)
same,normalised cell number,[9]; [15],1.28
same,normalised cell number,[9]; [16],1
same,fold change,[10]; [17],0.878 (inactive)
same,fold change,[10]; [18],0.573
same,cell count,[10]; [19],7660
same,cell count,[10]; [20],8730
same,remaining NAD,[11],10 nM (inactive)
CC(=O)Nc1c(I)c(NC(C)=O)c(I)c(C(=O)O)c1I,parasite load remaining,[12],58.9% (inactive)
same,viability,[12],109%
same,nuclear beta-catenin stimulation,[1]; at 10 µM,1.6% (inactive)
same,nuclear beta-catenin stimulation,"[1]; stimulation, at 2 µM",7.7%
same,insulin secretion stimulation,[2],1.5% (inactive)
same,viability decrease,[3],2.3% (inactive)
same,tube area decrease,[4],-9.3% (inactive)
same,GLP1 secretion stimulation,[5],4.3% (inactive)
same,inhibition of viability,[6],2% (inactive)
same,viability decrease (inhibition),[7],-30.8% (inactive)
same,viability decrease (inhibition),[8],-0.9% (inactive)
same,red/green cell ratio (normalised),[9],1.17 (inactive)
same,normalised cell number,[9]; [15],1.02
same,normalised cell number,[9]; [16],1.19
same,fold change,[10]; [17],0.866 (inactive)
same,fold change,[10]; [18],2.21
same,cell count,[10]; [19],11200
same,cell count,[10]; [20],13000
same,z-score,[13]; [21],0.0135 (inactive)
same,z-score,[13]; [22],0.624
same,remaining NAD,[11],10 nM (inactive)
CC(C)(C)NCC(O)COc1cccc2c1CCC(=O)N2 (configuration not stated),survival,[14],7.75 (inactive)
same,parasite load remaining,[12],126% (inactive) and 79.2% (inactive)
same,viability,[12],105% and 76.8%
same,nuclear beta-catenin stimulation,[1]; at 10 µM,0.7% (inactive)
same,nuclear beta-catenin stimulation,"[1]; stimulation, at 2 µM",1.8%
same,insulin secretion stimulation,[2],1.4% (inactive)
same,viability decrease,[3],-25.9% (inactive)
same,tube area decrease,[4],-2.9% (inactive)
same,GLP1 secretion stimulation,[5],1.2% (inactive)
same,inhibition of viability,[6],-1.83% (inactive)
same,viability decrease (inhibition),[7],-26.6% (inactive)
same,viability decrease (inhibition),[8],-8.8% (inactive)
same,red/green cell ratio (normalised),[9],1.13 (inactive)
same,normalised cell number,[9]; [15],1.2
same,normalised cell number,[9]; [16],1.36
same,fold change,[10]; [17],0.805 (inactive) and 0.903 (inactive)
same,fold change,[10]; [18],0.997 and 0.693
same,cell count,[10]; [19],8680 and 7910
same,cell count,[10]; [20],10800 and 8760
same,z-score,[13]; [21],-0.229 (inactive) and 0.6 (inactive)
same,z-score,[13]; [22],-0.22 and -0.0871
same,remaining NAD,[11],10 nM (inactive)
